Consider twelve compounds from PubChem BioAssay (NCATS).

The structures appear in SMILES notation. Results filed as inconclusive are left out. A number with no mark means an inactive call. Activity calls are given as the source filed them. Calls follow the shape of the dose curve; as a rule, active = well fitted inhibition curve with a large enough effect; inconclusive = small, poorly fitted or top-dose-only effect; inactive = flat fitted curve, though single readings scatter.
% is scaled to controls: 0 for no effect and ±100 for the full control effect.

Sequence of Glutathione peroxidase 1 (Homo sapiens) (P07203 whole entry, looked up): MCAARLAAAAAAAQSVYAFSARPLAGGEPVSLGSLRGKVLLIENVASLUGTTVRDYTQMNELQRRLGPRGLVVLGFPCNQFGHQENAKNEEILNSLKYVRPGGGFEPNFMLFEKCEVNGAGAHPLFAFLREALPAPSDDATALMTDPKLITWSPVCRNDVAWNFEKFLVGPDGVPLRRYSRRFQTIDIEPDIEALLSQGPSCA

The assay concerns the target Glutathione peroxidase 1 (Homo sapiens) (UniProt P07203). The assay can be described thus: Primary qHTS Assay for Inhibitors of Recombinant Selenoprotein Glutathione Peroxidase 1 (GPX1) (AID 1845191). Also: nearly all actives have a fitted effect of over 65% in size. To be noted: recombinant GPX1, GR-coupled NADPH fluorescence, 15 min; series mostly up to 48.8 µM; activity, negative = inhibition: at the top concentration. The essentials: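 GPX1 10 nM, GR 100 nM, GSH 1 mM, NADPH 0.5 mM, CHP 0.5 mM (final). 30-min cpd preincubation, RT. Ex340/Em450 read t=0, t=15 min.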
In general terms: In qHTS, concentration-response curves come from the screen itself.
As to `CC/C=C/CC1=C(CCCCC(CCC(=O)O)OC(C)=O)CCC1=O` (configuration not stated), the “activity, negative = inhibition” value is -29.1% [at 27.7 µM].

On to `Cc1cc2c(F)c(Oc3ncnn4cc(OCC(C)O)c(C)c34)ccc2[nH]1` (configuration not stated), for which the result was inactive.

As to `COC1C(=O)CCC2(CO2)C1(O)C1(C)OC1CC=C(C)C` (configuration not stated), the “activity, negative = inhibition” value was -10.6%.

Turning to `C[C@@H]1CC[C@]2(C(=O)OC3OC(CO)C(O)C(O)C3O)CC[C@]3(C)C(=CCC4[C@@]5(C)CC[C@H](O)[C@](C)(C(=O)O)C5CC[C@]43C)C2[C@]1(C)O` (some centres not stated), the “activity, negative = inhibition” value is -3.64% [at 15.3 µM].

With `O=C(O)/C=C/c1ccc(O)c(O[C@@H]2O[C@H](CO)[C@@H](O)[C@H](O)[C@H]2O)c1`, the “activity, negative = inhibition” value was -1.8% [at 27.7 µM].

Turning to `C=C1C(=O)OC2/C=C(\CO)CC/C=C(\C=O)CC(OC(=O)CC(C)C)C12` (configuration not stated), the “outcome” value was “inactive [at 27.7 µM]”.

`CC(=O)OC[C@]12[C@H](OC(C)=O)C(=O)[C@@H]3[C@@H](OC(C)=O)[C@@]14O[C@@]3(C)COC(=O)c1cccnc1[C@@H](C)[C@H](C)C(=O)O[C@@H]([C@H](O)[C@@H]2OC(C)=O)[C@]4(C)O`: the “activity, negative = inhibition” value was -16.2% [at 15.3 µM].

Take `COc1c2c(c(C)c3c1C(=O)OC3)OC1(C)CC(O)C34OC(OC)(CC(OC(C)=O)C3(C)C1C2)OC4(C)C` (configuration not stated): the “activity, negative = inhibition” value was 2.03% [at 27.7 µM].

As to `CC1OC(OC2CCC3(C)C(CCC4(C)C3CC=C3C5CC(C)(C)CCC5(C(=O)OC5OC(CO)C(O)C(O)C5O)CCC34C(=O)O)C2(C)C)C(O)C(O)C1O` (configuration not stated), the “outcome” value was “inactive [at 15.3 µM]”.

Consider `O=C(c1cccc(Cl)c1F)N1CCN(Cc2cccc(Nc3nccs3)n2)CC1`, for which the outcome was inactive.

Consider `CN(C)c1ccc2c(c1)OC(N)=C(C#N)C2c1cccc(C(F)(F)F)c1` (configuration not stated), for which the “activity, negative = inhibition” value was 4.66%.

Regarding `CC(C)S(=O)(=O)N[C@H]1CCOC[C@@H]1c1ccc(-c2ccc(C#N)s2)cc1`, the outcome was inactive.
